These results are taken from paper PMC9911399, “Two distinct binding modes provide the RNA-binding protein RbFox with extraordinary sequence specificity”.

To fix the notation:
B1: ACGCACA (DNA:RNA)
RNA: GGGAGACCGGAAUUCAGAUUGUCCACGCACAUUAAAUCCCGUCGUAGCCACCA
DNA 1: CAATCTGAATTCCGGTCTCCC
DNA 2: TGGTGGCTACGACGGGATT
B2: GCCGUUU (DNA:RNA)
RNA: B1 RNA with A25G, G27C, C28G, A29U, C30U, A31U
DNA 1: CAATCTGAATTCCGGTCTCCC
DNA 2: TGGTGGCTACGACGGGATT
B3: UCGUGAC (DNA:RNA)
RNA: B1 RNA with A25U, C28U, A29G, C30A, A31C
DNA 1: CAATCTGAATTCCGGTCTCCC
DNA 2: TGGTGGCTACGACGGGATT
B4: UCACAUA (DNA:RNA)
RNA: B1 RNA with A25U, G27A, C30U
DNA 1: CAATCTGAATTCCGGTCTCCC
DNA 2: TGGTGGCTACGACGGGATT
B5: AUAUGCA (DNA:RNA)
RNA: B1 RNA with C26U, G27A, C28U, A29G
DNA 1: CAATCTGAATTCCGGTCTCCC
DNA 2: TGGTGGCTACGACGGGATT
B6: GUAUGCA (DNA:RNA)
RNA: B1 RNA with A25G, C26U, G27A, C28U, A29G
DNA 1: CAATCTGAATTCCGGTCTCCC
DNA 2: TGGTGGCTACGACGGGATT
B7: GGAUGCA (DNA:RNA)
RNA: B1 RNA with A25G, C26G, G27A, C28U, A29G
DNA 1: CAATCTGAATTCCGGTCTCCC
DNA 2: TGGTGGCTACGACGGGATT
B8: UCCCGUA (DNA:RNA)
RNA: B1 RNA with A25U, G27C, A29G, C30U
DNA 1: CAATCTGAATTCCGGTCTCCC
DNA 2: TGGTGGCTACGACGGGATT
B9: UGAAAUG (DNA:RNA)
RNA: B1 RNA with A25U, C26G, G27A, C28A, C30U, A31G
DNA 1: CAATCTGAATTCCGGTCTCCC
DNA 2: TGGTGGCTACGACGGGATT
B10: CCCUGAA (DNA:RNA)
RNA: B1 RNA with A25C, G27C, C28U, A29G, C30A
DNA 1: CAATCTGAATTCCGGTCTCCC
DNA 2: TGGTGGCTACGACGGGATT
B11: CUGAAUG (DNA:RNA)
RNA: B1 RNA with A25C, C26U, C28A, C30U, A31G
DNA 1: CAATCTGAATTCCGGTCTCCC
DNA 2: TGGTGGCTACGACGGGATT
B12: CUGAAUC (DNA:RNA)
RNA: B1 RNA with A25C, C26U, C28A, C30U, A31C
DNA 1: CAATCTGAATTCCGGTCTCCC
DNA 2: TGGTGGCTACGACGGGATT
B13: UGAUUGU (DNA:RNA)
RNA: GGGAGACCGGAAUUCAGAUUGUCCUGAUUGUUUAAAUCCCGUCGUAGCCACCA
DNA 1: CAATCTGAATTCCGGTCTCCC
DNA 2: TGGTGGCTACGACGGGATT
B14: UGAAUGU (DNA:RNA)
RNA: B13 RNA with U28A
DNA 1: CAATCTGAATTCCGGTCTCCC
DNA 2: TGGTGGCTACGACGGGATT
B15: CGGUUCC (DNA:RNA)
RNA: B13 RNA with U25C, A27G, G30C, U31C
DNA 1: CAATCTGAATTCCGGTCTCCC
DNA 2: TGGTGGCTACGACGGGATT
B16: UUUCGAG (DNA:RNA)
RNA: B1 RNA with A25U, C26U, G27U, A29G, C30A, A31G
DNA 1: CAATCTGAATTCCGGTCTCCC
DNA 2: TGGTGGCTACGACGGGATT
B17: AUUAUUA (DNA:RNA)
RNA: B1 RNA with C26U, G27U, C28A, A29U, C30U
DNA 1: CAATCTGAATTCCGGTCTCCC
DNA 2: TGGTGGCTACGACGGGATT
B18: UUUUUAA (DNA:RNA)
RNA: B13 RNA with G26U, A27U, G30A, U31A
DNA 1: CAATCTGAATTCCGGTCTCCC
DNA 2: TGGTGGCTACGACGGGATT
B19: ACUUAAG (DNA:RNA)
RNA: B1 RNA with G27U, C28U, C30A, A31G
DNA 1: CAATCTGAATTCCGGTCTCCC
DNA 2: TGGTGGCTACGACGGGATT
B20: CCAGAGG (DNA:RNA)
RNA: B1 RNA with A25C, G27A, C28G, C30G, A31G
DNA 1: CAATCTGAATTCCGGTCTCCC
DNA 2: TGGTGGCTACGACGGGATT

Positions count from the first letter of the chain named. Over roughly 16,000 sequences, “ka relative to ugcaugu” has its median near 0.096; the highest 2% begin near 0.35. This is one part of a sample in which the highest values are shown more often than they occur.

The assay concerns the target T1, RBFOX1 RRM RbFoxmut (Fox-RRM*) (Homo sapiens, UniProt Q9NWB1 109-208, R118D;E147R;N151S;E152T).
T1 sequence: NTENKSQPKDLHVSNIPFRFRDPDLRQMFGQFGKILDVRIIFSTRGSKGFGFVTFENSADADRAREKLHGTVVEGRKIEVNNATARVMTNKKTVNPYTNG
As to the kind of experiment: EMSA; HiTS-Eq, 1 nM pool, 10 min; buffer printed only for the single-RNA assays: 10 mM Tris pH 7.5, 150 mM NaCl, 3.4 mM EDTA, 0.001% NP-40, 30 C. Particulars: tags: His6 N-terminal (pET28a); label: 5' 32P. An outline of the steps: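 These values rest on relative association constants, computed from read-count changes of each RNA species versus the control reaction and normalised to the cognate motif. Reads came from free RNA recovered by 8% native PAGE after purified RbFox RRM (wild type or mutant) at increasing concentrations was equilibrated for 10 min in 50 µL with 1 nM of a 5′-radiolabelled pool with 7 randomized nucleotides and DNA-annealed flanks.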
As for B1, the binding signal was 0.105 KA relative to UGCAUGU.

As to B2, the binding signal is 0.0818 KA relative to UGCAUGU. B3: the binding signal is 0.0717 KA relative to UGCAUGU. Regarding B4, the binding signal was 0.112 KA relative to UGCAUGU. For the molecule B5, the binding signal was 0.208 KA relative to UGCAUGU. Turning to B6, the binding signal is 0.574 KA relative to UGCAUGU.

B7: the binding signal was 0.24 KA relative to UGCAUGU. Regarding B8, the binding signal is 0.12 KA relative to UGCAUGU. In the case of B9, the binding signal was 0.158 KA relative to UGCAUGU. Consider B10, for which the binding signal was 0.0778 KA relative to UGCAUGU. With B11 the figure was 0.915 KA relative to UGCAUGU. B12: the binding signal is 0.315 KA relative to UGCAUGU.

Turning to B13, the binding signal was 0.308 KA relative to UGCAUGU.

As for B14, the binding signal is 0.75 KA relative to UGCAUGU. On to B15, for which the binding signal was 0.104 KA relative to UGCAUGU.

For B16, the binding signal was 0.107 KA relative to UGCAUGU. B17: the binding signal was 0.154 KA relative to UGCAUGU.

As for B18, the binding signal is 0.1 KA relative to UGCAUGU. Turning to B19, the binding signal was 0.174 KA relative to UGCAUGU. Consider B20, for which the binding signal was 0.0884 KA relative to UGCAUGU.
